This is part of a sample that, as a whole, favours compounds with a hit. Of some 83,000 tested, about 20% had one in any assay.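 Note: values are percent growth. 100 is the growth of untreated cells, values between 100 and 0 indicate rising inhibition; between -100 and 0 indicates cell death.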 The source made the active and inactive calls. The calls were made as follows: active = growth percent below 10; inactive = the rest.
Experiments:
Assay in all cases: NCI-60 one-dose screen, 48 h (100 = growth as untreated, 0 = no growth, -100 = all killed)
Conditions in all cases: 10 µM unless noted
[1] = tested on: RPMI-8226 leukemia
[2] = tested on: OVCAR-8 ovarian
[3] = tested on: OVCAR-5 ovarian
[4] = tested on: OVCAR-4 ovarian
[5] = tested on: SK-OV-3 ovarian
[6] = tested on: IGROV1 ovarian
[7] = tested on: OVCAR-3 ovarian
[8] = tested on: NCI/ADR-RES ovarian
[9] = tested on: BT-549 breast
[10] = tested on: MDA-MB-435 melanoma
[11] = tested on: SW-620 colon
[12] = tested on: MCF7 breast
[13] = tested on: HCT-116 colon
[14] = tested on: HCC-2998 colon
[15] = tested on: KM12 colon
[16] = tested on: HS 578T breast
[17] = tested on: T-47D breast

| SMILES | growth [1] | growth [2] | growth [3] | growth [4] | growth [5] | growth [6] | growth [7] | growth [8] | growth [9] | growth [10] | growth [11] | growth [12] | growth [13] | growth [14] | growth [15] | growth [16] | growth [17] |
| --- | --- | --- | --- | --- | --- | --- | --- | --- | --- | --- | --- | --- | --- | --- | --- | --- | --- |
| COc1ccc(Oc2nc(Nc3ccc(N4CCOCC4)nc3)ncc2NC(=O)c2cc(OC)cc(OC)c2)cc1 | 49% (inactive) | 77.8% (inactive) | 105% (inactive) | 78.2% (inactive) | 88.6% (inactive) | 80% (inactive) | 82.7% (inactive) | 76% (inactive) | 80.2% (inactive) | 32.7% (inactive) | 75.8% (inactive) | 63.8% (inactive) | 72.1% (inactive) | 95.2% (inactive) | 64% (inactive) | – | – |
| CCCCCCN(CCCCCC)CC(O)c1cccc2ccc(Cl)cc12 (stereo not drawn) | 31.2% (inactive) | 93.8% (inactive) | 69.3% (inactive) | 70% (inactive) | – | 40.8% (inactive) | 63.2% (inactive) | 66.9% (inactive) | 99.2% (inactive) | 69.9% (inactive) | 35.7% (inactive) | 56.5% (inactive) | 16.7% (inactive) | 13.1% (inactive) | 44.5% (inactive) | – | – |
| O=C(O)CC1Sc2ccccc2NC1=O (stereo not drawn) | 96% (inactive) | – | 83.9% (inactive) | 128% (inactive) | 106% (inactive) | 93.6% (inactive) | 110% (inactive) | 88.2% (inactive) | 118% (inactive) | 104% (inactive) | 103% (inactive) | 255% (inactive) | 100% (inactive) | 106% (inactive) | 104% (inactive) | 133% (inactive) | 111% (inactive) |
| CNC(=O)NCC1OC(n2cnc3c(NC(=O)Nc4ccccc4)ncnc32)C2OC(C)(C)OC12 (stereo not drawn) | 87.2% (inactive) | 100% (inactive) | 109% (inactive) | 89.6% (inactive) | 79.3% (inactive) | – | 89% (inactive) | 101% (inactive) | 71.7% (inactive) | 101% (inactive) | 91.1% (inactive) | 85.4% (inactive) | 81.1% (inactive) | 95.5% (inactive) | 89.9% (inactive) | – | 74.7% (inactive) |
| CN(C)c1cnccn1 | 65.2% (inactive) | 92.5% (inactive) | 114% (inactive) | 82.3% (inactive) | – | 91.1% (inactive) | 104% (inactive) | 88.6% (inactive) | 73% (inactive) | 100% (inactive) | 88.7% (inactive) | 87.3% (inactive) | – | 112% (inactive) | 103% (inactive) | – | – |
| Cc1ccc(/C=C(\C#N)n2nnc3cc(Cl)c(Cl)cc32)cc1 | – | 14.8% (inactive) | 13.3% (inactive) | 29.3% (inactive) | – | 12.2% (inactive) | -35.2% (active) | -25.5% (active) | 7.89% (active) | -46.7% (active) | 16.3% (inactive) | 6.58% (active) | 8.31% (active) | 13.6% (inactive) | 0.682% (active) | 11.7% (inactive) | 15.1% (inactive) |
| Cc1cc(N(CCCNc2ccnc3cc(Cl)ccc23)Cc2ccccn2)nc(N2CCOCC2)n1 | 85.2% (inactive) | 81.7% (inactive) | 95.8% (inactive) | 82.3% (inactive) | – | 82.2% (inactive) | 97.6% (inactive) | 88.6% (inactive) | 90.5% (inactive) | 111% (inactive) | 83.5% (inactive) | 87% (inactive) | 57.9% (inactive) | 105% (inactive) | 103% (inactive) | 80.9% (inactive) | – |
| CCOc1ccc(S(=O)(=O)c2ccc(C)cc2)c2c1no[n+]2[O-] | 67.9% (inactive) | 90.7% (inactive) | 99.1% (inactive) | 67.5% (inactive) | 77.4% (inactive) | – | 85.2% (inactive) | 71.8% (inactive) | – | 91.4% (inactive) | 100% (inactive) | 83.1% (inactive) | – | 100% (inactive) | 93.6% (inactive) | 78.4% (inactive) | 56.4% (inactive) |
| O=C(CCc1nc(-c2cccc(Cl)c2)no1)Nc1ccccn1 | – | 106% (inactive) | 100% (inactive) | 107% (inactive) | 104% (inactive) | 90.4% (inactive) | 108% (inactive) | 95% (inactive) | 95.7% (inactive) | 105% (inactive) | 103% (inactive) | 90.2% (inactive) | – | 97.7% (inactive) | 98% (inactive) | 93.8% (inactive) | 107% (inactive) |
| COc1ccc(-c2cc(-c3ccc(Nc4nc(Nc5ccccc5)nc(Nc5ccc(Cl)cc5)n4)cc3)nc(N)c2C#N)cc1 | -29.6% (active) | 31.9% (inactive) | -38.7% (active) | 4.19% (active) | 86.8% (inactive) | -18.4% (active) | -96.1% (active) | 2.12% (active) | -50.6% (active) | -58.5% (active) | -45.6% (active) | -32.7% (active) | – | – | -12.5% (active) | – | -32% (active) |
| Cc1cc(Cc2cc(C)cc(C(C)(C)C)c2O)c(O)c(C(C)(C)C)c1 | 32.2% (inactive) | 33.9% (inactive) | – | 48.5% (inactive) | 51.9% (inactive) | 47.5% (inactive) | 38.5% (inactive) | – | 74.1% (inactive) | 52.2% (inactive) | 39.8% (inactive) | 12.8% (inactive) | 8.68% (active) | 31.6% (inactive) | 29.8% (inactive) | – | 9.69% (active) |
| O=C1/C(=C/c2ccc([N+](=O)[O-])cc2)COc2ccc(O)c(O)c21 | – | 14.2% (inactive) | -68.6% (active) | 6.56% (active) | – | -40% (active) | -88.2% (active) | 11.1% (inactive) | 24.3% (inactive) | 0.103% (active) | -40.6% (active) | 8.42% (active) | -34.3% (active) | -77.8% (active) | -55.3% (active) | 4.58% (active) | -5.74% (active) |
| COc1cc(/C=C/C(=O)c2ccc(Nc3nc(Nc4ccccc4)nc(Nc4ccc(Cl)cc4)n3)cc2)cc(OC)c1OC | -4.87% (active) | 41.1% (inactive) | 55.1% (inactive) | 61% (inactive) | 79.5% (inactive) | 54.8% (inactive) | 48% (inactive) | 21.8% (inactive) | 50.9% (inactive) | 58.8% (inactive) | 56.2% (inactive) | 7.84% (active) | 0.251% (active) | – | – | – | – |

From PubChem BioAssay (NCI)
